Results as given in PubChem BioAssay AID1159580 (chemical genetic matrix, 2015).
In all, about 5,500 compounds went through this assay and about 2,000 (36%) were called active. Another 18% or so got no clear call; they are omitted. No stated cut-off is given here; in the data, active means normalized growth mostly below about 0.91 (no sharp cut-off); inconclusive means no clear call, values can overlap the other calls; inactive means mostly above about 0.92. Some of the results follow.

Assay: chemical genetic growth profiling, strain panel (AID 1159580);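 further: tested at 20 µM; growth read once vehicle control cultures reached saturation at 30 °C; 1 = growth at the plate median or of vehicle wells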
Settings: S. cerevisiae deletion strains, growth OD

Measured: normalized growth

CS(=O)(=O)/C(C#N)=C/c1ccccc1OCc1c(Cl)cccc1Cl
inactive: locus YAR019C, strain CDC15, stronger effect = lower value 0.978 | locus YBL105C, strain PKC1, stronger effect = lower value 0.958 | locus YBR135W, strain CKS1, stronger effect = lower value 0.964 | locus YBR136W, strain MEC1, stronger effect = lower value 0.958 | locus YBR160W, strain CDC28, stronger effect = lower value 0.954 | locus YDL017W, strain CDC7, stronger effect = lower value 0.961 | locus YDL028C, strain MPS1, stronger effect = lower value 0.956 | locus YDL101C, strain DUN1, stronger effect = lower value 0.958 | locus YDL108W, strain KIN28, stronger effect = lower value 0.942 | locus YDL132W, strain cdc53, stronger effect = lower value 0.96 | locus YDL214C, strain PRR2, stronger effect = lower value 0.926 | locus YDR052C, strain DBF4, stronger effect = lower value 0.957 | locus YDR054C, strain cdc34, stronger effect = lower value 0.975 | locus YDR226W, strain ADK1, stronger effect = lower value 0.969 | locus YDR477W, strain SNF1, stronger effect = lower value 0.943 | locus YER123W, strain YCK3, stronger effect = lower value 0.913 | locus YER133W, strain GLC7, stronger effect = lower value 0.953 | locus YFL009W, strain cdc4, stronger effect = lower value 0.977 | locus YFL029C, strain CAK1, stronger effect = lower value 0.979 | locus YFR003C, strain YPI1, stronger effect = lower value 0.965 | locus YFR019W, strain FAB1, stronger effect = lower value 0.961 | locus YFR028C, strain CDC14, stronger effect = lower value 0.974 | locus YGR040W, strain KSS1, stronger effect = lower value 0.91 | locus YGR052W, strain FMP48, stronger effect = lower value 0.97 | locus YGR092W, strain DBF2, stronger effect = lower value 0.934 | locus YHR030C, strain SLT2, stronger effect = lower value 1.02 | locus YHR079C, strain IRE1, stronger effect = lower value 1.03 | locus YHR082C, strain KSP1, stronger effect = lower value 1.01 | locus YHR205W, strain SCH9, stronger effect = lower value 0.916 | locus YIL147C, strain SLN1, stronger effect = lower value 0.956 | locus YJL095W, strain BCK1, stronger effect = lower value 0.976 | locus YJL128C, strain PBS2, stronger effect = lower value 0.918 | locus YJL157C, strain FAR1, stronger effect = lower value 0.95 | locus YJR016C, strain ILV3, stronger effect = lower value 0.973 | locus YJR066W, strain TOR1 (second series), stronger effect = lower value 0.947 | locus YJR066W, strain TOR1, stronger effect = lower value 1.04 | locus YKL048C, strain ELM1, stronger effect = lower value 0.901 | locus YKL067W, strain YNK1, stronger effect = lower value 0.942 | locus YKL101W, strain HSL1, stronger effect = lower value 0.892 | locus YKL193C, strain SDS22, stronger effect = lower value 0.968 | locus YKL203C, strain TOR2, stronger effect = lower value 0.996 | locus YLR113W, strain HOG1, stronger effect = lower value 0.866 | locus YLR133W, strain CKI1, stronger effect = lower value 0.92 | locus YLR403W, strain SFP1, stronger effect = lower value 0.885 | locus YML070W, strain DAK1, stronger effect = lower value 0.923 | locus YMR001C, strain CDC5, stronger effect = lower value 0.966 | locus YMR205C, strain PFK2 (second series), stronger effect = lower value 0.953 | locus YMR277W, strain FCP1, stronger effect = lower value 0.978 | locus YNL006W, strain LST8, stronger effect = lower value 0.973 | locus YNL020C, strain ARK1, stronger effect = lower value 0.926 | locus YNL161W, strain CBK1, stronger effect = lower value 0.964 | locus YNL183C, strain NPR1, stronger effect = lower value 1.02 | locus YNL207W, strain RIO2, stronger effect = lower value 0.946 | locus YNL222W, strain SSU72, stronger effect = lower value 0.966 | locus YNL307C, strain MCK1 (second series), stronger effect = lower value 0.945 | locus YOL078W, strain AVO1, stronger effect = lower value 0.962 | locus YOL136C, strain PFK27, stronger effect = lower value 0.879 | locus YOR061W, strain CKA2, stronger effect = lower value 0.922 | locus YOR119C, strain RIO1, stronger effect = lower value 0.986 | locus YOR231W, strain MKK1, stronger effect = lower value 0.948 | locus YOR329C, strain SCD5, stronger effect = lower value 0.968 | locus YPL031C, strain PHO85, stronger effect = lower value 0.934 | locus YPL153C, strain RAD53, stronger effect = lower value 0.95 | locus YPL204W, strain HRR25, stronger effect = lower value 0.897 | locus YPL209C, strain IPL1, stronger effect = lower value 0.967 | locus YPL256C, strain CLN2, stronger effect = lower value 0.979 | locus YPR025C, strain CCL1, stronger effect = lower value 0.969 | locus YPR106W, strain ISR1, stronger effect = lower value 0.948 | locus YPR111W, strain DBF20, stronger effect = lower value 0.924 | strain NNK1, stronger effect = lower value 0.966 | strain TSCII, stronger effect = lower value 0.962
